Measurements as given in PubChem BioAssay (NCI).
Compounds without any hit were thinned out: in the full panel of roughly 83,000, 20% have a hit.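 Step 1: grow cells in 96-well plates. Step 2: add test compound at a single concentration. Step 3: incubate 48 h. Step 4: record percent growth.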 Values without a mark were called inactive. Calls of active or inactive are those of the source.

Each molecule was assayed on HCT-116 colon (assay: NCI-60 one-dose screen, 48 h (100 = growth as untreated, 0 = no growth, -100 = all killed)). Conditions: 10 µM unless noted.
Procedure: Growth inhibition of the HCT-116 human tumor cell line is measured as a screen for anti-cancer activity. Cells are grown in 96 well plates and exposed to the test compound for 48 hours. Compounds are tested at a single concentration, which is 10^-5 M for most compounds. The reported endpoint is percent growth (GI% or GIPRCNT), where numbers from 0 - 100% represent growth inhibition, and numbers from -100% - 0 represent cell death. For example, a value of 40 represents 60% growth inhibition. A value of 0 means no net growth occurred over the course of the experiment. A value of -40 indicates 40% of cells at the beginning of the experiment died by the end of the experiment. A value of -100 means all cells are dead at the end of the experiment.
NCI-60 Human Tumor Cell Lines Screen was performed using the standard one-dose NCI protocol, which is described in more detail at https://dtp.cancer.gov/discovery_development/nci-60/default.htm.
Compounds with GIPRCNT values below 10 were considered active. Activity score was based on GIPRCNT using the following formula: […]
Score is 0 for GIPRCNT values of 100 or above, 50 for GIPRCNT values of 0, and 100 for GIPRCNT values of -100.
In the case of `COc1ccc2c(CCCc3ccc(Cl)cc3Cl)c3[n+](cc2c1OC)CCc1cc2c(cc1-3)OCO2`, the growth is reported as -11.6% (active).
For `CN1[C@@H]2CC[C@H]1/C(=C\c1ccccc1)C1=C2[C@@H](c2ccccc2)C(C#N)=C(N)O1`, the growth was 49.9%.
With `O=c1nc2c(-c3nc4ccccc4s3)n[nH]n2c2sc3c(c12)CCCC3` the growth was 89.1%.
`O=C(COc1ccc(/C=C2\Cc3ccc(Cl)cc3C2=O)cc1)Nc1nccs1` gave a growth of 91.3%.
For `CNC(=O)c1cccc2cc(Oc3ccnc4cc(OCC5(N)CC5)c(OC)cc34)ccc12`, the growth was 33.2%.
Work on `CCCCOc1nc2cc(Cl)ccc2cc1/C=C/c1cc(/C=C/c2cc3ccc(Cl)cc3nc2OCCCC)n(-c2ccccc2)n1` yielded a growth of 85.3%.
In the case of `Cc1cc2c(-c3nc4ccccn4c3N)c(O)c(O)cc2c(O)c1-c1c(C)cc2c(-c3nc4ccccn4c3N)c(O)c(O)cc2c1O`, the growth is reported as 9.9% (active).
In the case of `Cc1nc2cc(-c3nn(C(C)C)c4ncnc(N)c34)ccc2o1`, the growth is reported as 7.77% (active).
For `CC1(C)NC(=O)c2[nH]c3c(Cl)c(Cl)ccc3c2C1C#N` (stereo not given), the growth was 83.6%.
For `O=C(c1c(F)ccc(NS(=O)(=O)N2CC[C@@H](F)C2)c1F)c1c[nH]c2ncc(-c3cnc(C4CC4)nc3)cc12`, the growth was 30.8%.
`COc1cc2c(c(OC)c1)C1c3ccccc3NC(=O)N1CC2` (stereo not given) gave a growth of 30.6%.
In the case of `CCc1nc2cc(/C=C/C(=O)NO)ccc2c(=O)n1CCc1ccc(OC)cc1`, the growth is reported as 1.28% (active).
For `CC(CCCC(=O)O)c1ccoc1` (stereo not given), the growth was 101%.
For `Clc1ccc2c(NCCCNCc3ccc4c(c3)OCO4)ccnc2c1`, the growth was 36.5%.
`COc1cc(Nc2ncc3c(n2)-c2ccc(Cl)cc2C(c2c(F)cccc2OC)=NC3)ccc1C(=O)O` showed a growth of 45.3%.
In the case of `CN1CCN(CC(=O)Nc2ccc(-c3nc4ccccc4s3)cc2)CC1`, the growth is reported as 70.9%.
`Nc1nc(=S)c2ncn(C3OC(COC(=O)c4ccc(Cl)cc4)C(OC(=O)c4ccc(Cl)cc4)C3OC(=O)c3ccc(Cl)cc3)c2[nH]1` (stereo not given) was tested, and the growth was 76%.
For `COc1ccc(C2CC(=O)c3c(O)c(OC)c(OC)c(OC)c3O2)c(O)c1` (stereo not given), the growth was 10.2%.
`Cc1c(N)ccc(-c2ccc(N)c(C)c2S(=O)(=O)O)c1S(=O)(=O)O` showed a growth of 101%.
Molecule `OCCNC(=S)Nc1ccc(-c2nc(N3C[C@H]4CC[C@@H](C3)O4)c3cccn3n2)cc1` has a growth of 22.6%.
With `CNC(=O)c1cc(COc2nnc(Nc3ccc(Cl)cc3)c3ccoc23)ccn1` the growth was 35.5%.
In the case of `COCCOc1cnc2ccn([C@H](C)c3nnc4c(F)cc(-c5cnn(C)c5)cn34)c(=O)c2c1`, the growth is reported as 99.9%.
With `COc1cc2c(Oc3ccc(NC(=O)C4(C(=O)Nc5ccc(F)cc5)CC4)cc3F)ccnc2cc1OCCCN1CCOCC1` the growth was -61.2% (active).
`Cn1cc(-c2ncnc3ccc(-c4cnc(Cl)c(NS(C)(=O)=O)c4)cc23)c2ccccc21` gave a growth of 20.3%.
`CCN(CCO)CCCOc1ccc2c(Nc3cc(CC(=O)Nc4cccc(F)c4)[nH]n3)ncnc2c1` showed a growth of 11.1%.
For `CC(C)c1ccc(/C=N/Nc2nc3ccccc3s2)cc1`, the growth was 89%.
`CO/C=C/C(=O)c1cc2cnc3c(=N)cc(NC(=O)C(C)C)c([nH]1)c23` was tested, and the growth was -55.4% (active).
For `CC(C)CC(=O)Nc1n[nH]c2c1CN(C(=O)C1CCN(C)CC1)C2(C)C`, the growth was 2.94% (active).
For `Cc1cc2c3c(cccc3c1)C(=O)c1ccccc1-2`, the growth was 96.1%.
With `COC(=O)[C@]12CC[C@@H](C)[C@H](C)[C@@H]1C1=CC[C@@H]3[C@@]4(C)C[C@@H](OC(=O)/C=C/c5ccccc5)[C@H](O)[C@@](C)(CO)[C@@H]4[C@H](O)C[C@@]3(C)[C@]1(C)CC2` the growth was -56.4% (active).
Work on `C[C@@H]1COC(Nc2ccc3ncnc(Nc4ccc(OCc5nccs5)c(Cl)c4)c3c2)=N1` yielded a growth of 30.1%.
Molecule `O=C1CCC(=O)CC1` has a growth of 109%.
In the case of `O=[N+]([O-])c1cc(Br)cc2c1[nH]c1ccc(Br)cc12`, the growth is reported as 36.6%.
In the case of `Cc1cc(-c2cc(OC(=O)c3ccccc3)ccc2Cl)cc2nnc(Nc3ccc(OCCN4CCCC4)cc3)nc12`, the growth is reported as 55.5%.
In the case of `Oc1ccc(/C=N/Nc2nnc(N/N=C/c3ccc(O)cc3O)c3ccccc23)c(O)c1`, the growth is reported as -44.1% (active).
`CCC1(/C=N/NC(N)=S)NC(=O)NC1=O` (stereo not given) gave a growth of 101%.
In the case of `Cc1ccc(F)c(NC(=O)Nc2ccc(-c3cccc4[nH]nc(N)c34)cc2)c1`, the growth is reported as 6.9% (active).
With `O=c1[nH]ccc2c(S(=O)(=O)N3CCCNCC3)cccc12` the growth was 81.5%.
`O=C1CC(c2cccc(F)c2)c2c(n[nH]c2-c2ccc(Cl)cc2)N1` (stereo not given) was tested, and the growth was 74.4%.
For `CCN(CC)CCCC(C)Nc1cc(-c2ccc(C(F)(F)F)cc2)c(C#N)c2nc3ccccc3n12` (stereo not given), the growth was 3.28% (active).
